We go through 68 compounds from the antibiotic and cytotoxicity screens of Wong et al. (2023).

Structures are written as SMILES. About 3,300 (8.5%) of roughly 39,000 compounds were called active. Shown is part of a subset that was picked to be rich in actives.

The experiment deals with HepG2. The experiment can be described thus: cytotoxicity call (relative viability < 0.9). To be noted: 10 µM.
In the case of `COc1ccc(N(C(=O)CCl)[C@@H](C(=O)NCCc2ccccc2)c2ccc(Cl)s2)cc1Cl`, the cytotoxicity call was “active”.
The entry for `COc1ccc(S(=O)(=O)Nc2ccc3c(c2)C(=O)N([C@H](C)CO)C[C@@H](C)[C@@H](CN(C)CC2CCCCC2)OCCCC[C@@H](C)O3)cc1` is “active”; for `Cn1c(=O)c(=O)n(C)c2cc(S(=O)(=O)CCC(=O)NCc3ccccc3)ccc21` it is “inactive”.
The entry for `NCc1c(Cl)cccc1Cl` is “inactive”; for `C[C@@H]1CN([C@H](C)CO)C(=O)c2cc(NS(=O)(=O)c3ccccc3)ccc2O[C@@H](C)CCCCO[C@@H]1CN(C)C(=O)C1CCCCC1` it is “inactive”; for `Cc1cccc(S(=O)(=O)N2C[C@H](O)COC[C@@H]3O[C@H](CC(=O)NCCCN4CCOCC4)CC[C@H]32)c1` it is “inactive”.
The entry for `C[C@@H]1CN([C@@H](C)CO)S(=O)(=O)c2ccc(C#Cc3ccncc3)cc2O[C@@H]1CN(C)C(=O)Nc1ccc2c(c1)OCO2` is “active”; for `Cc1ccc(S(=O)(=O)Nc2ccc3c(c2)C(=O)N([C@@H](C)CO)C[C@@H](C)[C@@H](CN(C)S(C)(=O)=O)O3)cc1` it is “inactive”.
For `C[C@@H]1CN([C@@H](C)CO)C(=O)c2cccc(NC(=O)Nc3ccc(C(F)(F)F)cc3)c2O[C@@H]1CN(C)Cc1ccc(Cl)c(Cl)c1`, the cytotoxicity call was “active”.
The entry for `COC(=O)[C@@H](Cc1ccccc1)N[C@H](/C=C/C1CC1)[C@@H](O)CCn1cc(-c2ccc(C(=O)NO)s2)nn1` is “active”.
Turning to `O=C(C[C@@H]1C=C[C@@H](NS(=O)(=O)c2ccccc2)[C@@H](CO)O1)NCc1ccncn1`, the cytotoxicity call was “inactive”.
The same measure for `NCc1ccc(S(=O)(=O)N2CCOCC2)cc1`: “inactive”.
The entry for `C[C@H](CO)N1C[C@H](C)[C@@H](CN(C)S(=O)(=O)c2ccc(F)cc2)Oc2ccc(NC(=O)Nc3ccc(C(F)(F)F)cc3)cc2C1=O` is “inactive”; for `C[C@H](CO)N1C[C@H](C)[C@H](CN(C)Cc2ccc(C(=O)Nc3ccccc3N)cc2)Oc2ccc(NC(=O)Nc3ccccc3)cc2C1=O` it is “inactive”; for `CN1CCc2nc(C(=O)N[C@@H]3C[C@@H](C(=O)N(C)C)CC[C@@H]3NC(=O)C(=O)Nc3ccc(Cl)cn3)sc2C1` it is “inactive”.
Consider `COc1ccc2c3c([nH]c2c1)[C@@H](CO)N(Cc1ccc(cc1)Cl)C[C@]13CCN(CC1)Cc1nccs1`, for which the cytotoxicity call is “inactive”.
The same measure for `C[C@@H]1CN([C@H](C)CO)C(=O)Cc2cc(NC(=O)Nc3ccc(C(F)(F)F)cc3)ccc2O[C@@H]1CN(C)Cc1ccc(C(F)(F)F)cc1`: “active”; for `C[C@H]1CN([C@@H](C)CO)C(=O)Cc2cc(NC(=O)C3CCCCC3)ccc2O[C@H]1CN(C)Cc1ccc(C(=O)Nc2ccccc2N)cc1`: “inactive”; for `C[C@@H]1CN([C@H](C)CO)S(=O)(=O)c2ccc(C#Cc3ccncc3)cc2O[C@@H]1CN(C)C(=O)C1CCC1`: “active”.
The entry for `C[C@@H]1CN([C@@H](C)CO)S(=O)(=O)c2ccc(C#C[C@@H](C)O)cc2O[C@@H]1CN(C)C(=O)c1ccccc1` is “inactive”; for `COc1cccc(C(=O)Nc2ccc3c(c2)C(=O)N(C)[C@@H]2CC[C@H](CC(=O)NCC4CC4)O[C@@H]2CO3)c1` it is “active”.
The entry for `O=C1c2ccccc2C(=O)c2c(NCCNCCO)ccc(NCCNCCO)c21` is “active”.
`C[C@@H]1CN([C@@H](C)CO)C(=O)c2cc(NC(=O)CCC(F)(F)F)ccc2O[C@H]1CN(C)Cc1ccc(-c2ccccc2)cc1`: the cytotoxicity call was “active”.
The entry for `C[C@@H]1CN([C@@H](C)CO)C(=O)c2cc(NC(=O)Nc3ccccc3)ccc2O[C@@H](C)CCCCO[C@H]1CN(C)CC1CCCCC1` is “inactive”; for `CCC(=O)n1ccc(C(=O)N2CCOCC2)n1` it is “inactive”.
Turning to `c1ccc([C@@H]2CCC[C@H](c3ccccc3)S2)cc1`, the cytotoxicity call is “inactive”.
The same measure for `C[C@H]1CN([C@@H](C)CO)C(=O)c2cc(NC(=O)Nc3ccc(C(F)(F)F)cc3)ccc2O[C@@H]1CN(C)Cc1ccncc1`: “active”; for `COc1ccc(S(=O)(=O)Nc2cccc3c2O[C@H](CN(C)C(=O)Nc2c(C)noc2C)[C@H](C)CN([C@H](C)CO)C3=O)cc1`: “inactive”; for `C[C@H](CO)N1C[C@H](C)[C@H](CN(C)Cc2ccc3c(c2)OCO3)OCCCC[C@H](C)Oc2ccc(NC(=O)Nc3ccc(F)cc3)cc2C1=O`: “inactive”.
The entry for `CC(C)NCC(O)c1cc(O)cc(O)c1` (stereo not drawn) is “active”; for `C[C@@H]1CN([C@H](C)CO)C(=O)c2cc(NS(=O)(=O)c3cn(C)cn3)ccc2O[C@H]1CN(C)Cc1ccc(C(=O)O)cc1` it is “inactive”; for `C=CC[C@H](CC(=O)N(CCO)Cc1ccccc1)C(=O)NC[C@H](OC(=O)[C@@H](CC=C)Cc1ccc(F)cc1)c1ccccc1` it is “inactive”.
On to `CC[C@@](N)(C(=O)O)c1ccccc1`, for which the cytotoxicity call was “inactive”.
The entry for `CC(C)=CCc1c2c(c3occ(-c4ccc(O)cc4)c(=O)c3c1O)C=CC(C)(C)O2` is “inactive”.
With `C[C@H](CO)N1C[C@H](C)[C@H](CN(C)CC2CCCCC2)OCCCC[C@H](C)Oc2ccc(NC(=O)C3CCCCC3)cc2C1=O`, the cytotoxicity call was “inactive”.
The same measure for `C[C@@H]1CCCCO[C@@H](CN(C)Cc2ccncc2)[C@@H](C)CN([C@@H](C)CO)C(=O)c2cc(NC(=O)Nc3ccc(C(F)(F)F)cc3)ccc2O1`: “inactive”.
The same measure for `O=C(C[C@@H]1CC[C@H]2[C@@H](COC[C@@H](O)CN2S(=O)(=O)c2cccc(Cl)c2)O1)N1CCOCC1`: “inactive”; for `COc1cccc(C#Cc2cnc3c(c2)C(=O)N([C@H](C)CO)C[C@@H](C)[C@@H](CN(C)C(=O)C2CCOCC2)O3)c1`: “inactive”.
The same measure for `C[C@H](CO)N1C[C@H](C)[C@H](CN(C)C(=O)Nc2ccc3c(c2)OCO3)Oc2ccc(NC(=O)CCN3CCOCC3)cc2C1=O`: “inactive”.
In the case of `COCC(=O)Nc1ccc2c(c1)OC[C@@H](C)N(C(=O)c1ccccc1F)C[C@@H](C)[C@H](OC)CN(C)C2=O`, the cytotoxicity call was “inactive”.
The entry for `C[C@@H]1CCCCO[C@H](CN(C)C(=O)Nc2ccccc2)[C@@H](C)CN([C@H](C)CO)C(=O)c2cc(NC(=O)Nc3cccc4ccccc34)ccc2O1` is “inactive”; for `Cc1noc(C)c1S(=O)(=O)N(C)C[C@H]1Oc2ccc(NC(=O)NC(C)C)cc2CC(=O)N([C@H](C)CO)C[C@@H]1C` it is “inactive”.
On to `COc1cccc(S(=O)(=O)N(C)C[C@@H]2Oc3ncc(C#CCC(C)C)cc3C(=O)N([C@@H](C)CO)C[C@@H]2C)c1`, for which the cytotoxicity call was “inactive”.
The entry for `C[C@@H]1CCCCO[C@@H](CN(C)Cc2ccc(C(=O)O)cc2)[C@H](C)CN([C@H](C)CO)C(=O)c2cc(NC(=O)c3ccccc3)ccc2O1` is “inactive”; for `C[C@@H]1CN([C@H](C)CO)C(=O)c2cc(NC(=O)CCN3CCOCC3)ccc2O[C@H]1CN(C)S(=O)(=O)c1ccc(F)cc1` it is “inactive”.
The same measure for `C[C@@H]1CN([C@H](C)CO)C(=O)c2cccc(NC(=O)NC3CCCCC3)c2O[C@@H]1CN(C)C(=O)Nc1ccc(C(F)(F)F)cc1`: “inactive”; for `COc1ccc2c3c(n(c2c1)C)[C@@H](CO)N(C[C@]13CCN(CC1)C(=O)Nc1cccc(c1)F)C(=O)CN1CCOCC1`: “inactive”.
The entry for `O=c1[nH][nH]c(=O)c(Cl)c1Cl` is “inactive”; for `C[C@H](CO)N1C[C@H](C)[C@H](CN(C)C(=O)Nc2ccc(C(F)(F)F)cc2)Oc2ncc(C3=CCCC3)cc2C1=O` it is “inactive”.
As for `C[C@@H]1CN([C@@H](C)CO)C(=O)c2cc(NC(=O)CCC(F)(F)F)ccc2O[C@@H](C)CCCCO[C@H]1CN(C)Cc1ccncc1`, the cytotoxicity call is “inactive”.
With `O=C(CS)NCCCCCCNC(=O)[C@@H]1C[C@@H]2C(=O)N[C@@H](Cc3ccccc3)C(=O)N2[C@@H]1c1ccc(O)cc1`, the cytotoxicity call is “inactive”.
The same measure for `C[C@@H]1CCCCO[C@H](CN(C)S(=O)(=O)c2ccc(Cl)cc2)[C@@H](C)CN([C@@H](C)CO)C(=O)c2cc(NS(=O)(=O)c3cccs3)ccc2O1`: “inactive”; for `Cc1ccc2c(Br)cc(Br)c(OC(=O)c3ccccc3)c2n1`: “active”; for `C[C@H]1CCCCO[C@@H](CN(C)C(=O)Nc2ccc(F)cc2)[C@@H](C)CN([C@@H](C)CO)C(=O)c2cc(NC(=O)Nc3ccccc3)ccc2O1`: “inactive”.
The entry for `C[C@@H]1CN([C@H](C)CO)C(=O)c2cc(NS(=O)(=O)c3ccc(F)cc3)ccc2O[C@@H]1CN(C)S(C)(=O)=O` is “inactive”; for `C[C@H](CO)N1C[C@H](C)[C@H](CN(C)Cc2ccc(C(F)(F)F)cc2)OCCCC[C@H](C)Oc2ccc(NS(=O)(=O)c3cn(C)cn3)cc2C1=O` it is “inactive”; for `C[C@H](CO)N1C[C@H](C)[C@@H](CN(C)Cc2ccc(C(=O)O)cc2)Oc2ccc(NC(=O)c3ccncc3)cc2CC1=O` it is “inactive”.
In the case of `Cc1ccc(S(=O)(=O)N(C)C[C@H]2OCCCC[C@H](C)Oc3ccc(NC(=O)Cc4ccccc4)cc3C(=O)N([C@H](C)CO)C[C@H]2C)cc1`, the cytotoxicity call is “inactive”.
The entry for `CC(C)NC(=O)N(C)C[C@@H]1Oc2cc(C#Cc3cccc(F)c3)ccc2S(=O)(=O)N([C@H](C)CO)C[C@H]1C` is “inactive”.
The same measure for `Cc1ccc(S(=O)(=O)NCC[C@@H]2CC[C@@H](NS(=O)(=O)c3ccccc3Cl)[C@@H](CO)O2)cc1`: “inactive”; for `Cc1noc(C)c1S(=O)(=O)Nc1ccc2c(c1)CC(=O)N([C@H](C)CO)C[C@@H](C)[C@@H](CN(C)CC1CC1)O2`: “inactive”.
The entry for `Cc1ccc(S(=O)(=O)N(C)C[C@H]2Oc3ccc(N(C)C)cc3CC(=O)N([C@@H](C)CO)C[C@H]2C)cc1` is “inactive”.
Consider `C[C@@H]1CN([C@@H](C)CO)C(=O)c2cc(NS(=O)(=O)c3cn(C)cn3)ccc2O[C@@H]1CN(C)Cc1ccc(C(=O)Nc2ccccc2N)cc1`, for which the cytotoxicity call was “inactive”.
The entry for `CNC[C@H]1Oc2ccc(NS(=O)(=O)c3cn(C)cn3)cc2CC(=O)N([C@@H](C)CO)C[C@H]1C` is “inactive”.
Regarding `O=C(C[C@@H]1C[C@H]2c3cc(NS(=O)(=O)c4ccc(F)cc4)ccc3O[C@H]2[C@@H](CO)O1)NCc1ccccc1F`, the cytotoxicity call is “inactive”.
For `COc1ccc(NC(=O)Nc2ccc3c(c2)C(=O)N([C@H](C)CO)C[C@H](C)[C@H](CN(C)C(=O)Nc2ccccc2)OCCCC[C@@H](C)O3)cc1`, the cytotoxicity call was “inactive”.
The entry for `Cc1noc(C)c1NC(=O)Nc1ccc2c(c1)C(=O)N([C@@H](C)CO)C[C@@H](C)[C@H](CN(C)C(=O)c1ccccc1)OCCCC[C@@H](C)O2` is “inactive”; for `O=C1c2ccccc2-c2nc(-c3ccccc3)cc3cccc1c23` it is “inactive”.
